Broadly, the AC50 is the concentration giving half of the maximal activity seen.

Active and inactive are the calls of the source. How the source made its calls: active means hit-call score of the fitted dose curve at least 0.9, where 1 is the maximum; inactive means score below 0.9.

This assay can be described thus: APR_HepG2_MitoMass_24hr: Apredica 24-hour HepG2 Assay for Mitochondrial Mass (AID 2282912). As to conditions: high-content imaging, actives raise or lower the signal. On the procedure: APR_HepG2_24hr is a cell-based, multiplexed-readout assay that uses HepG2, a human liver cell line, with measurements taken at 24 hours after chemical dosing in a 384-well plate.APR_HepG2_MitoMass_24hr is one of 10 assay component(s) measured or calculated from the APR_HepG2_24hr assay. It is designed to make measurements of cell phenotype, a form of morphology reporter, as detected with fluorescence intensity signals by HCS Fluorescent Imaging technology.Data from the assay component APR_HepG2_MitoMass_24hr was analyzed into 1 assay endpoint. This assay endpoint, APR_HepG2_MitoMass_24hr, was analyzed with bidirectional fitting relative to DMSO as the negative control and baseline of activity. Using a type of morphology reporter, gain or loss-of-signal activity can be used to understand changes in the signaling. Furthermore, this assay endpoint can be referred to as a primary readout, because this assay has produced multiple assay endpoints where this one serves a signaling function. To generalize the intended target to other relatable targets, this assay endpoint is annotated to the cell morphology intended target family, where the subfamily is organelle conformation.
Cells were treated with dimethyl sulfoxide (DMSO) as a solvent control at a final concentration of 0.5% v/v or with compounds in DMSO with a resulting final DMSO concentration of 0.5% v/v. Compound treatment was done at concentrations of 0.39, 0.78, 1.56, 3.12, 6.24, 12.5, 25, 50, 100, and 200 uM in duplicate on each plate. Cells were treated with compounds for 1, 24, or 72 hr. Carbonyl […] m-chloro-phenylhydrazone (CCCP) and taxol were used as positive controls for mitochondrial function and cytoskeletal stability, respectively; DMSO served as the negative control for this experiment. Cells were fixed by the direct addition of 50 uL formaldehyde in Hank's Balanced Salt Solution (HBSS) to a final concentration of 3.7%. After incubation in the fixation medium for 30 min at room temperature (293-298 K), cells were rinsed twice with HBSS and treated with cell permeabilization buffer (16 uL of 0.5% Triton X-100) for 10 min at room temperature (293-298 K) before labeling. For mitochondrial membrane potential and mitochondrial measurements, pre-fixed cells were incubated with 50 uL of MitoTracker Red CMXRos (Invitrogen) at a concentration of 250 nM for 30 min before fixation. In the remaining cases, post-fixed cells were labeled by incubation with a multiplexed mixture of primary antibodies in HBSS for 60 min at room temperature (293-298 K) to detect immunoreactivity of c-Jun (1:500), phospho-histone H3 (1:100), phospho-histone H2A.x (1:200), p53 (1:400), alpha-tubulin (1:200) and Hoechst 33342 (2 ug/mL). Cells were labeled for multiplexed imaging on two separate plates: a) Hoechst 33342, MitoTracker Red, phospho-histone H3, and alpha-tubulin, and b) Hoechst 33342, phospho-histone H2A.x, and c-Jun. A final rinse with HBSS (50 uL) was performed before analysis. The primary and secondary antibodies for the proteins were phospho-histone H3 (rabbit anti-phospho-histone H3 and FITC-donkey anti-rabbit IgG), phospho-histone H2A.x (mouse anti-phospho-histone H2A.x and FITC-donkey anti-mouse IgG), c-Jun (rabbit anti-phospho-c-Jun and Cy3-donkey anti-rabbit IgG), p53 (sheep anti-p53 and Cy5-donkey anti-sheep IgG), alpha-tubulin (mouse anti-alpha-tubulin and Cy5-donkey anti-mouse IgG). These antibodies are available as the CellCiphr HepG2 assay kit (Millipore).Digital images of each well were captured using a Cellomics ArrayScan VTI (Thermo Scientific Cellomics) (0.8 NA objective, 0.63x optical coupler, and XF-93 filter set) at 20x magnification. The images were acquired using the autofocus feature of the ArrayScan instrument, which entails the following steps. First, the camera focuses on channel 1 (Hoechst 33342), where nuclei are identified. Second, a Z offset of 1 um is used for capturing mitochondria (MitoTracker Red). […]
Turning to `CC(C)c1nnc2ccc(-c3ocnc3-c3cc(F)ccc3F)cn12`, the compound was called inactive. The same measure, in the same setting: under `CCOc1ccc2[nH]cc(C(=O)NCc3ccccc3)c(=O)c2n1` stands “inactive”; under `CCCCCCCC1CCC(=O)O1` (stereo not given), “inactive”; under `CCCCCCCC/C=C\CCCCCCCC(=O)OC[C@@H](O)[C@H]1OC[C@H](O)[C@H]1O`, “inactive”.

`NC(=O)N1c2ccccc2C=Cc2ccccc21`: the outcome was inactive. The same measure, in the same setting: under `OC[C@H]1O[C@@](CO)(O[C@H]2O[C@H](CO)[C@@H](O)[C@H](O)[C@H]2O)[C@@H](O)[C@@H]1O` stands “inactive”. `CCc1cccc(CC)c1N`: the result was inactive. Regarding `C=CN1CCCC1=O`, the call was inactive. Regarding `Cc1nc(-c2ccccn2)ncc1C(=O)Nn1cc(C)c2cc(F)ccc21`, the AC50 is 108 µM (active). Regarding `CC1(C)C(=O)N(Cl)C(=O)N1Cl`, the result was inactive. The same measure, in the same setting: the same measure for `C[C@@H](Oc1ccc(CNC(=O)c2cccnc2Oc2ccc3c(c2)OCO3)c(F)c1)C(=O)O`: “inactive”. As for `Cc1nccn1-c1ccc(Sc2cccc(C3(C(N)=O)CCOCC3)c2)cc1`, the AC50 was 19.8 µM (active). As for `Cc1ccc(S(=O)(=O)NC(=O)NN2CCCCCC2)cc1`, the outcome was inactive.

Regarding `CCN(CC)C(=S)SSC(=S)N(CC)CC`, the AC50 is 26.1 µM (active).

As for `NC(=O)N(O)[C@@H]1COc2cc(OCc3ccccc3)ccc21`, the compound was called inactive.

Regarding `CCc1ccc(O)c(C(C)(C)C)c1`, the AC50 is 105 µM (active). Consider `CCOC(N)=O`, for which the compound was called inactive. As to `c1ccc(C(O[C@@H]2CCCN(CCc3ccc4c(c3)OCO4)C2)c2ccccc2)cc1`, the AC50 is 100 µM (active). In the case of `CCCc1ccccc1`, the call was inactive. For the compound `OC(CCl)CCl`, the result was inactive. Same read-out and setting: under `C[C@]12C=CC(=O)C=C1CC[C@H]1[C@@H]3C[C@@H](O)[C@](O)(C(=O)CO)[C@@]3(C)C[C@H](O)[C@@]12F` stands “inactive”.

On to `CC(C)CCCCCCOC(=O)C1CCCCC1C(=O)OCCCCCCC(C)C` (stereo not given), for which the outcome was inactive. Regarding `Cc1ncc([C@@H](CCCCCCc2ccc3c(n2)NCCC3)CC(=O)O)cn1`, the AC50 was 0.18 µM (active). Take `CC(=O)c1ccccc1`: the compound was called inactive. Still for that read-out and setting: the same measure for `OCc1ccccc1`: “inactive”; for `COS(C)(=O)=O`: “inactive”. Take `CCCCCCCCCCCCCCCCOS(=O)(=O)O`: the call was inactive. On to `O=S(=O)(O)c1ccc(N=Nc2c(O)ccc3cc(S(=O)(=O)O)ccc23)cc1`, for which the compound was classed as inactive. On the same count and under the same terms, under `CCCCCOC(C)=O` stands “inactive”; under `CCCOc1ccc(S(=O)(=O)N2CCN(CC)CC2)cc1-c1nc2c(CC)n(Cc3ccccn3)nc2c(=O)[nH]1`, “inactive”; under `c1ccc2ncccc2c1`, “inactive”. For `COc1cc(C(C)C)c2c(c1)S(=O)(=O)N(COc1cc(=O)n3cccc(OCCN4CCCCC4)c3n1)C2=O`, the AC50 was 29.1 µM (active). For the compound `CC(C)CC(C)O` (stereo not given), the compound was classed as inactive. Regarding `CC[C@H](C)C(=O)O[C@H]1C[C@H](O)C=C2C=C[C@H](C)[C@H](CC[C@@H](O)C[C@@H](O)CC(=O)O)[C@H]21`, the call was inactive. Still for that read-out and setting: the same measure for `NNC(=O)c1ccncc1`: “inactive”; for `CNC(C)=O`: “inactive”; for `OC[C@H]1O[C@@H]2O[C@H]3[C@H](O)[C@@H](O)[C@@H](O[C@H]4[C@H](O)[C@@H](O)[C@@H](O[C@H]5[C@H](O)[C@@H](O)[C@@H](O[C@H]6[C@H](O)[C@@H](O)[C@@H](O[C@H]7[C@H](O)[C@@H](O)[C@@H](O[C@H]1[C@H](O)[C@H]2O)O[C@@H]7CO)O[C@@H]6CO)O[C@@H]5CO)O[C@@H]4CO)O[C@@H]3CO`: “inactive”. Still for that read-out and setting: the same measure for `OCCOCCOCCO`: “inactive”; for `CCn1nc(C)c2c1C(=O)NCC(c1ccc(O)cc1)=N2`: “inactive”; for `O=C(O)c1cccc(C(=O)O)c1`: “inactive”.

Source of the values: PubChem BioAssay (EPA / NIEHS).
